These results are taken from PubChem BioAssay (NCI).

Among the test systems are SR leukemia; RPMI-8226 leukemia; OVCAR-8 ovarian; OVCAR-5 ovarian; OVCAR-4 ovarian; SK-OV-3 ovarian; IGROV1 ovarian; OVCAR-3 ovarian; HS 578T breast; NCI/ADR-RES ovarian.
What all share (test): NCI-60 one-dose screen, 48 h (100 = growth as untreated, 0 = no growth, -100 = all killed)
What all share (details): 10 µM

Compounds without any hit were thinned out: in the full panel of roughly 83,000, 20% have a hit.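 Activity criterion: percent growth below 10, measured after cells in 96-well plates were exposed to a single compound concentration for 48 hours.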 Values without a mark were called inactive. Activity calls are given as the source filed them.

Regarding `CCCCCCCCCCCCCC[n+]1ccc(C)cc1`, the growth is -38.2% (active) in the experiment with SR leukemia; -29.7% (active) with RPMI-8226 leukemia; -19.1% (active) in the experiment with OVCAR-8 ovarian; 3.81% (active) in the experiment with OVCAR-5 ovarian; 7.84% (active) in the experiment on OVCAR-4 ovarian; -24.2% (active) in the experiment on SK-OV-3 ovarian. For the same compound, the growth is -79.5% (active) in the experiment on IGROV1 ovarian, -57.2% (active) in the experiment with OVCAR-3 ovarian, -22.6% (active) in the experiment on HS 578T breast and 66.6% in the experiment on NCI/ADR-RES ovarian.

Regarding `COc1ccc2oc(=O)cc(C(c3ccc[nH]3)c3ccc[nH]3)c2c1`, the growth was 1.93% (active) in the experiment with SR leukemia; -3.8% (active) in the experiment with RPMI-8226 leukemia; -4.93% (active) with OVCAR-8 ovarian; 34.8% in the experiment on OVCAR-5 ovarian; 38.8% in the experiment with OVCAR-4 ovarian; 7.19% (active) in the experiment with SK-OV-3 ovarian. Further, the growth was 25.5% in the experiment on IGROV1 ovarian, -8.55% (active) in the experiment with OVCAR-3 ovarian, 18.8% in the experiment with HS 578T breast and 7.99% (active) in the experiment on NCI/ADR-RES ovarian.

With `Clc1cc(Cl)c(OCCCCCCN2CCNCC2)c(Cl)c1`, the growth in the experiment with SR leukemia is -13.9% (active); with RPMI-8226 leukemia, -24.9% (active); with OVCAR-8 ovarian, 76%; with OVCAR-5 ovarian, 71%; with OVCAR-4 ovarian it was 86.9%; with SK-OV-3 ovarian, 98%. For the same compound, the growth with IGROV1 ovarian is 46.6%; with OVCAR-3 ovarian, 45.7%; in the experiment with HS 578T breast it was 55.3%; with NCI/ADR-RES ovarian, 75.8%.

In the case of `CCNC1(NC#N)CCCCC1`, the growth in the experiment on SR leukemia was 103%; in the experiment on RPMI-8226 leukemia, 101%; with OVCAR-8 ovarian it was 84.4%; in the experiment on OVCAR-5 ovarian, 116%; in the experiment on OVCAR-4 ovarian, 113%; with SK-OV-3 ovarian, 104%. For the same compound, the growth in the experiment on IGROV1 ovarian was 115%; in the experiment with OVCAR-3 ovarian, 109%; with HS 578T breast, 103%; with NCI/ADR-RES ovarian it was 101%.

For the compound `COc1cccc(C(=O)N(c2ccc(F)c(F)c2)C(C(=O)NC(C)(C)C)c2cc3c(C)cc(C)cc3nc2Cl)c1` (stereo not given), the growth with SR leukemia is 67.6%; in the experiment with RPMI-8226 leukemia it was 42.9%; in the experiment on OVCAR-8 ovarian, 84.1%; with OVCAR-5 ovarian, 86.5%; in the experiment with OVCAR-4 ovarian it was 48.7%; with SK-OV-3 ovarian, 75.5%. Moreover, the growth with IGROV1 ovarian was 77.2%; in the experiment with OVCAR-3 ovarian, 60.3%; in the experiment with HS 578T breast it was 79.8%; in the experiment on NCI/ADR-RES ovarian, 73.2%.

Take `COc1cccc(C(=O)NNc2nc(N3CCN(C4CCCCC4)CC3)nc(N3CCN(C(c4ccccc4)c4ccccc4)CC3)n2)c1`: the growth in the experiment with SR leukemia was -16.1% (active); in the experiment on RPMI-8226 leukemia, -11.5% (active); in the experiment on OVCAR-8 ovarian it was 30.1%; with OVCAR-5 ovarian it was 94.3%; with OVCAR-4 ovarian it was 24.2%; in the experiment with SK-OV-3 ovarian it was 52.2%. Further, the growth in the experiment with IGROV1 ovarian is 37.6%; with OVCAR-3 ovarian it was 32.2%; in the experiment on HS 578T breast, 74.2%; with NCI/ADR-RES ovarian it was 31.1%.

Take `OC(CNC1CCCC1)Cn1c2ccccc2c2ccccc21` (stereo not given): the growth in the experiment with SR leukemia is -32.5% (active); with RPMI-8226 leukemia it was 1.44% (active); in the experiment on OVCAR-8 ovarian it was 24.2%; in the experiment on OVCAR-5 ovarian, 103%; in the experiment with OVCAR-4 ovarian it was 36.2%; in the experiment with SK-OV-3 ovarian, 59.7%. Also, the growth was 30.9% in the experiment with IGROV1 ovarian, 36.4% in the experiment with OVCAR-3 ovarian, 63.6% in the experiment on HS 578T breast and 15.1% in the experiment on NCI/ADR-RES ovarian.

Turning to `COc1cc(/C=C2\C(=O)Nc3cc(C)c(O)cc32)cc(OC)c1OC`, the growth with SR leukemia is 21.4%; in the experiment on RPMI-8226 leukemia, -18.3% (active); in the experiment on OVCAR-8 ovarian it was 72.1%; in the experiment on OVCAR-5 ovarian, 94.5%; in the experiment on OVCAR-4 ovarian, 62.6%; in the experiment with SK-OV-3 ovarian it was 77.5%. For the same compound, the growth is 47.7% with IGROV1 ovarian, 35.7% in the experiment with OVCAR-3 ovarian, 56.6% in the experiment on HS 578T breast and 51.4% in the experiment on NCI/ADR-RES ovarian.

As for `O=C(NNC(=O)c1ccncc1)Nc1ccc([N+](=O)[O-])cc1`, the growth in the experiment on SR leukemia was 91.9%; in the experiment on RPMI-8226 leukemia it was 102%; in the experiment with OVCAR-8 ovarian, 105%; with OVCAR-5 ovarian, 108%; in the experiment on OVCAR-4 ovarian it was 108%; in the experiment with SK-OV-3 ovarian, 104%. In addition, the growth in the experiment on IGROV1 ovarian was 120%; with OVCAR-3 ovarian, 103%; in the experiment with HS 578T breast, 107%; in the experiment on NCI/ADR-RES ovarian, 96.4%.
